Molecules are shown by their SMILES. Values without a mark were called inactive. Results filed as inconclusive are left out. Active and inactive are the calls of the source. Unless noted, calls come from the whole dose curve; as a rule, active = well fitted curve in the direction sought with a large enough effect in the repeat runs; inconclusive = weak or mixed curves; inactive = no such curve, though single readings can be large; an effect the other way counts as inactive or inconclusive.

The values below come from PubChem BioAssay (Tox21).

The nature of test [1]: qHTS assay to identify small molecule agonists of the constitutive androstane receptor (CAR) signaling pathway - cell viability counter screen (AID 1224836). Note: nearly all actives have a fitted effect of over 45% in size. Note: potency is the fitted concentration of half-maximal effect. The gist of the method:
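Fluorescence from CellTiter-Fluor indicates live cells after 23 h exposure. The human hepatoma line expresses hCAR and a CYP2B6-2.2kb reporter. Incubation medium contains 0.75 uM PK11195 (final).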
A general note: Quantitative high-throughput screening tests each substance at several concentrations.

A short description of test [2]: qHTS assay to identify small molecule antagonists of the constitutive androstane receptor (CAR) signaling pathway - cell viability counter screen (AID 1224837). Note: nearly all actives have a fitted effect of over 45% in size. Note: potency is the fitted concentration of half-maximal effect. The gist of the method:
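Viability was measured with CellTiter-Fluor in a HepG2 line carrying stably transfected hCAR and a CYP2B6-2.2kb construct. Cells were exposed for 23 hr at 37 C to 15 compound concentrations with 50 nM CITCO as agonist.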

Test [3] in a line: qHTS assay to identify small molecule antagonists of the estrogen related receptor signaling pathway with the pleiotropic PPARgamma coactivator (PGC) from Tox21 10K library - cell viability counter screen (AID 1224840; active = well fitted cell-killing curve with a large enough effect in the repeat runs, not every such curve was filed as active; note: nearly all actives have a fitted effect of over 40% in size; note: potency is the fitted concentration of half-maximal effect). The gist of the method:
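Multiplexed viability counter screen in the PGC/ERR cell line: cells treated with DMSO-dissolved compounds for 17.5 hours at 37 C, then viability measured as CellTiter-Fluor fluorescence.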

Test [4] can be described thus: qHTS assay to identify small molecule antagonists of the estrogen related receptor signaling pathway with the pleiotropic PPARgamma coactivator (PGC) from Tox21 10K library (AID 1224841; call rule not given here; note: potency is the fitted concentration of half-maximal effect; actives are mostly falling curves and most rising ones were filed inactive; nearly all actives have a fitted effect of over 50% in size). The method in brief:
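Steps: plate 2,000 PGC/ERR cells per well; incubate 6 h at 37 C with 5% CO2; transfer compounds from DMSO stocks by pin tool; incubate 18 h at 37 C; add One-Glo; measure luminescence 30 min later.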

Test [5] in a line: qHTS assay to identify small molecule agonists of the estrogen related receptor signaling pathway with the pleiotropic PPARgamma coactivator (PGC) from Tox21 10K library (AID 1224842). Note: % is set by controls: 0 for no effect and ±100 for the full control effect; nearly all actives have a fitted effect of over 15% in size. The gist of the method:
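PGC/ERR reporter cells (NTP line) were seeded 2,000 per well, rested 6 h at 37 C/5% CO2, then pin-dosed with compounds in DMSO for 18 h at 37 C; luciferase read by One-Glo luminescence after 30 min at room temperature.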

For test [6], the target named is Thyrotropin receptor (Homo sapiens) (UniProt P16473). Briefly: qHTS assay to identify small molecule agonists of the thyroid stimulating hormone receptor (TSHR) signaling pathway (AID 1224843; calls by dose curve; note: nearly all actives have a fitted effect of over 45% in size; note: potency is the fitted concentration of half-maximal effect; for activation: % is set by controls: 0 for no effect and ±100 for the full control effect). The method in brief:
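Compounds are titrated over 15 concentrations, in triplicate, onto TSHR-HEK293 cells seeded at 800/well. Plates sit 30 min at room temperature before cAMP-d2 and anti-cAMP cryptate are added; signal is read after a further hour.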

Test [7] is described as follows: qHTS assay to identify small molecule agonists of the hypoxia (HIF-1) signaling pathway - cell viability counter screen (AID 1224844; calls by dose curve; note: nearly all actives have a fitted effect of over 50% in size; note: potency is the fitted concentration of half-maximal effect). The method in brief: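 Cytotoxicity was measured in parallel with the HRE-driven beta-lactamase readout: after 17 hrs of compound exposure at 37C, HRE-bla ME-180 cells received CellTiter-Glo and luminescence was recorded 30 min later.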

Test [8] in a line: qHTS assay to identify small molecule agonists of H2AX - cell viability counter screen (AID 1224847; calls by dose curve; note: nearly all actives have a fitted effect of over 30% in size; note: potency is the fitted concentration of half-maximal effect). The method in brief:
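Viability of CHO-K1 (wild type) cells after 3 hr compound exposure was measured by CellTiter-Glo luminescence.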

Test [9] can be described thus: qHTS assay to identify small molecule antagonists of the estrogen related receptor (ERR) signaling pathway from Tox21 library (AID 1224848). Note: nearly all actives have a fitted effect of over 50% in size. Note: potency is the fitted concentration of half-maximal effect. The method in brief:
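First, 2,000 ERR cells per well were plated and held 6 h at 37 C/5% CO2. Next, compounds in DMSO were pinned in and left 18 h at 37 C. Finally, ONE-Glo was added and luminescence read after 30 min at room temperature.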

Test [10] in a line: qHTS assay to identify small molecule agonists of the estrogen related receptor (ERR) signaling pathway from Tox21 library (AID 1224849; calls by dose curve; note: % is set by controls: 0 for no effect and ±100 for the full control effect; nearly all actives have a fitted effect of over 15% in size). The conditions noted are these: ERR reporter cell line, ONE-Glo luciferase, 18 h; at 92.4 µM (top of the series) unless noted. The method in brief: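 Cells carrying the ERR reporter were plated and allowed to settle for 6 h, exposed to library compounds for 18 h at 37 C, then lysed with ONE-Glo and luminescence measured.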

Test [11] can be described thus: qHTS RealTime-Glo MT Cell Viability Assay in HepG2 cells - 24 hour (AID 1224867). Note: nearly all actives have a fitted effect of over 50% in size. Note: potency is the fitted concentration of half-maximal effect. The method in brief: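 qHTS, HepG2, 600 cells/well, RealTime-Glo (NanoLuc + prosubstrate) added with cells; 5 h preincubation; DMSO compound addition; 37 C; luminescence at 0/8/16/24/32/40 h.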
A short description of test [12]: A CellTox Green Cytotoxicity Assay to monitor cytotoxicity in HEK293 cells - 0 hour (AID 1224869). The gist of the method: (§1)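 Cells (HEK293, 600/well) and dye reagent are dispensed together. After 5 h at 37 C, 23 nL compound is pinned in. Plates stay at 37 C for 40 h with fluorescence read at 0h, 8h, 16h, 24h, 32h and 40h.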
The nature of test [13]: A CellTox Green Cytotoxicity Assay to monitor cytotoxicity in HEK293 cells - 40 hour (AID 1224871). Note: nearly all actives have a fitted effect of over 45% in size. Note: potency is the fitted concentration of half-maximal effect. The method in brief: as §1
The nature of test [14]: qHTS RealTime-Glo MT Cell Viability Assay in HEK293 cells - 16 hour (AID 1224872). Note: nearly all actives have a fitted effect of over 50% in size. Note: potency is the fitted concentration of half-maximal effect. The gist of the method:
(§2)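 Assay medium contained NanoLuc luciferase plus cell-permeant prosubstrate, added with HEK293 cells at 600 cells/well. After 5 h at 37 C/5% CO2 compounds were added; plates stayed at 37 C for 40 h with serial luminescence reads.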

Test [15] is described as follows: qHTS assay to identify small molecule agonists of H2AX (AID 1224845; active = well fitted activation curve with a large enough effect in the signal ratio in the repeat runs, not every such curve was filed as active; the % refers to the signal ratio; note: potency is the fitted concentration of half-maximal effect). The method in brief: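 Wild-type CHO-K1 cells plated overnight, then exposed 3 hr at 37C to compounds at 15 concentrations (0.76% DMSO). Lysed, then HTRF anti-pH2AX(S139)-cryptate/anti-H2AX-d2 detection after 24 hr at room temperature; emissions 665 and 620 nm.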
The nature of test [16]: qHTS assay to identify small molecule agonists of the hypoxia (HIF-1) signaling pathway (AID 1224846; active = well fitted activation curve with a large enough effect in the signal ratio in the repeat runs, not every such curve was filed as active; the % refers to the signal ratio; note: % is set by controls: 0 for no effect and ±100 for the full control effect). The method in brief: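 Compounds from the Tox21 10K library, dissolved in DMSO, are tested for induction of a hypoxia response element–controlled beta-lactamase reporter in ME-180 cells. Exposure lasts 17 hrs at 37C after a 5 hr settling period, followed by CCF4-AM FRET substrate.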

A short description of test [17]: qHTS RealTime-Glo MT Cell Viability Assay in HepG2 cells - 40 hour (AID 1224870). Note: nearly all actives have a fitted effect of over 50% in size. Note: potency is the fitted concentration of half-maximal effect. The method in brief:
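HepG2 cells mixed with RealTime-Glo MT reagents (NanoLuc plus cell-permeant prosubstrate) were seeded at 600 cells/well, incubated 5 h at 37 C/5% CO2, then pinned with compounds in DMSO; nonlytic luminescence tracked viability during 40 h treatment.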

The nature of test [18]: qHTS RealTime-Glo MT Cell Viability Assay in HEK293 cells - 32 hour (AID 1224868). Note: nearly all actives have a fitted effect of over 50% in size. Note: potency is the fitted concentration of half-maximal effect. The gist of the method: as §2

Chain of Thyrotropin receptor (Homo sapiens) (P16473 whole entry, looked up): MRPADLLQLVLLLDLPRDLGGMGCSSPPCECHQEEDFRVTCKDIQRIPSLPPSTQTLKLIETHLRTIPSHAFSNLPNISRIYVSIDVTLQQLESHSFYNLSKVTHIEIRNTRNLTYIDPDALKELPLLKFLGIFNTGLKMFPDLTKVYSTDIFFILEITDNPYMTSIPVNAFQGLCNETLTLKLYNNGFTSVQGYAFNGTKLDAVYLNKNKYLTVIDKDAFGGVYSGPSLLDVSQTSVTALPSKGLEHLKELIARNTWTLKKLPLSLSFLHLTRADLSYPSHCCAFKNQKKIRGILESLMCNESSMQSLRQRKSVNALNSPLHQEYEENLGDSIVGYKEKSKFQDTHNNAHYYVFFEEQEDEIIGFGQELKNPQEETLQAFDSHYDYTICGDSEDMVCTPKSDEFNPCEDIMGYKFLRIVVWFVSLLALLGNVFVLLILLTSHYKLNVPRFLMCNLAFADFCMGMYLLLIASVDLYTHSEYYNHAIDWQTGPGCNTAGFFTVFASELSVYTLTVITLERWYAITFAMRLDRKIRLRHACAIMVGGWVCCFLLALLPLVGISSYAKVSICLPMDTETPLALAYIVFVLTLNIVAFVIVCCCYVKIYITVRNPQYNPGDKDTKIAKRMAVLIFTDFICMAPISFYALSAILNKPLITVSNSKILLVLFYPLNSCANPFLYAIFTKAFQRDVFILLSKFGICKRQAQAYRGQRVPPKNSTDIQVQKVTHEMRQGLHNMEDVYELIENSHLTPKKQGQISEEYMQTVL

Regarding `O=S1(=O)CC(Cl)(Cl)C(Cl)(Cl)C1`, the Potency in test [1] was 12.2 µM (active); in test [2], 8.63 µM (active); in test [3] it was 9.69 µM (active); in [4], 13.7 µM (active); in test [6], 4.86 µM (active); in [7], 3.89 µM (active). Also, the Potency in test [8] is 25.3 µM (active); in test [9], 15.4 µM (active); in test [11] it was 6.92 µM (active); in [13] it was 1.95 µM (active); in test [14], 4.9 µM (active). For the same compound, the Potency entry in [5] and in test [12] was “inactive” in each case. In addition, the activity change, positive = activation in test [10] is -79.8%.
Turning to `CCN(C(=O)N(CC)c1ccccc1)c1ccccc1`, the Potency result in test [1], in [2], in [3], in test [5], in [7] and in [15] was “inactive” throughout. In addition, the Potency result in test [16], in test [11], in test [12] and in test [17] was “inactive” throughout. The activity change, positive = activation in test [10] is -25.8%.
On to `CC(=O)OCC(C)OC(C)=O` (stereo not drawn), for which the Potency entry in [1], in [2], in [3], in [6], in test [7] and in test [15] was “inactive” throughout. Further, the Potency entry in [16], in [11], in test [12], in [17], in test [13] and in test [14] was “inactive” each time.
As for `CCCCC(CC)CN=C(N)NC(N)=NCCCCCCN=C(N)NC(N)=NCC(CC)CCCC` (stereo not drawn), the Potency was 26.6 µM (active) in test [1]; 23.7 µM (active) in [2]; 16.8 µM (active) in test [3]; 23.7 µM (active) in [4]; 23.9 µM (active) in test [7]; 43.8 µM (active) in test [8]. For the same compound, the Potency is 6.68 µM (active) in test [9]; 8.49 µM (active) in test [11]; 5.35 µM (active) in test [18]; 8.49 µM (active) in [13]; 6.74 µM (active) in test [14]. Further, the Potency result in test [5], in [15] and in [12] was “inactive” in each case. Besides, the activity change, positive = activation in [10] is -65.1% [at 42.5 µM].
In the case of `CN(C)[C@@H]1C(=O)C(C(N)=O)=C(O)[C@@]2(O)C(=O)C3=C(O)c4c(O)ccc(Cl)c4[C@@H](O)[C@H]3C[C@@H]12`, the Potency entry in test [1], in [2], in test [3], in [5], in test [7] and in test [15] was “inactive” throughout. In addition, the Potency result in test [8], in test [9], in [11], in test [18], in test [12] and in test [17] was “inactive” each time. Further, the Potency entry in test [13] and in [14] was “inactive” throughout. Besides, the activity change, positive = activation in test [10] was -10.9% [at 42.5 µM].
As to `CCCCCOc1ccccc1/C(=C\SC)n1ccnc1`, the Potency entry in [1], in test [2], in [3], in test [5], in test [11] and in test [12] was “inactive” throughout. For the same compound, the Potency entry in test [17] and in test [13] was “inactive” throughout. In addition, the Potency in [4] is 15 µM (active); in test [6], 21.1 µM (active); in test [9] it was 21.1 µM (active). The activity change, positive = activation in [10] was -47.2% [at 42.5 µM].
As to `Oc1cc2ccccc2c2ccccc12`, the Potency was 17.2 µM (active) in [1]; 13.7 µM (active) in test [2]; 7.7 µM (active) in [3]; 7.76 µM (active) in test [7]; 17.9 µM (active) in [15]; 28.4 µM (active) in test [8]. Also, the Potency in [11] was 11 µM (active); in [18] it was 11 µM (active); in test [17], 11 µM (active); in [13], 15.5 µM (active); in [14] it was 6.92 µM (active). The Potency entry in test [12] is “inactive”.
In the case of `O=Cc1cc(O)ccc1Br`, the Potency entry in test [1], in [2], in test [3], in test [15], in [11] and in test [12] was “inactive” in each case. In [17], the Potency entry was “inactive”.
